Laboratory results as given in article PMC11574364.

What was measured:
Assay in all cases: protein domain microarray probed with biotinylated miRNA; Domain array: 20 mM Tris-HCl pH 7.4, 200 mM KCl, 0.2 mM EDTA, 0.05% NP40, 2 ug/ul heparin, overnight 4 C. ORF array: PBS pH 7.0 with RNase inhibitor, 100 ng RNA; high values mean tight binding
Settings in all cases: ssRNA
hnRNP-P2 = hnRNP-P2 (Homo sapiens, UniProt P35637)
hnRNP-H2 = biological target: T1, hnRNP-H2 (Homo sapiens, UniProt P55795)
T1 sequence: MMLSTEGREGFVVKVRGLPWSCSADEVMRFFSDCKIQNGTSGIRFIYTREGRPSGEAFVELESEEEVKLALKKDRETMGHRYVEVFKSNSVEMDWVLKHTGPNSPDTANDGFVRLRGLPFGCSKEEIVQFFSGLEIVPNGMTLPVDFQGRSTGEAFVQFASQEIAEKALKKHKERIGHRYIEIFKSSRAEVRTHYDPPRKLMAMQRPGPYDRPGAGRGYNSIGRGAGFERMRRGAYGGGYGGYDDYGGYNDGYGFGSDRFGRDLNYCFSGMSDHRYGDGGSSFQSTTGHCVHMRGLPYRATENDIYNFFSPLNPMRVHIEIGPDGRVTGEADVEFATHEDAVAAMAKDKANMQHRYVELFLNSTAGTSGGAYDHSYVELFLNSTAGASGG

MTHFSD = biological target: T2, MTHFSD (Homo sapiens, UniProt Q2M296)
T2 sequence: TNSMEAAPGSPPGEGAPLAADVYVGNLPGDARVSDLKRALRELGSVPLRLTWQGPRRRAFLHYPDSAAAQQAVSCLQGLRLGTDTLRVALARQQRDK

IGF2BP3 = IGF2BP3 (Homo sapiens, UniProt O00425)
NCBP2L = biological target: T3, NCBP2L (Homo sapiens, UniProt A6PVI3)
T3 sequence: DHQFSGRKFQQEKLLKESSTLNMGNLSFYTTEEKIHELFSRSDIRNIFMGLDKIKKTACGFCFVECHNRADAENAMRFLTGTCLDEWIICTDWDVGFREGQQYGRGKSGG

hnRNP-I(1-2) = hnRNP-I(1-2) (Homo sapiens, UniProt P26599)
LARP7(1) = biological target: T4, LARP7(1) (Homo sapiens, UniProt Q4G0J3)
T4 sequence: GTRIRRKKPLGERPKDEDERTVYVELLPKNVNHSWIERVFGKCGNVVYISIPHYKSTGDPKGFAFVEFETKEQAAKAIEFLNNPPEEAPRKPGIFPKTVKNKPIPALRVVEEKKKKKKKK

CELF5(1-2) = CELF5(1-2) (Homo sapiens, UniProt Q8N6W0)
EIF4H = EIF4H (Homo sapiens, UniProt Q15056)
PABPC1L2A = PABPC1L2A (Homo sapiens, UniProt Q5JQF8)
CELF6(1-2) = CELF6(1-2) (Homo sapiens, UniProt Q96J87)
hnRNP-D-like = biological target: T5, hnRNP-D-like (Homo sapiens, UniProt O14979)
T5 sequence: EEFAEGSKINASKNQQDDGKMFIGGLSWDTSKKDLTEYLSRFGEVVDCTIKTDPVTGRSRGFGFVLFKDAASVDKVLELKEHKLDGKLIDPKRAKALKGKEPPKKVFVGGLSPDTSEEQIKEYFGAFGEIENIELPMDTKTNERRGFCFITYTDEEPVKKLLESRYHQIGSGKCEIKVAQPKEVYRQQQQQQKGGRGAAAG

IGF2BP2 = IGF2BP2 (Homo sapiens, UniProt Q9Y6M1)
NIFK = NIFK (Homo sapiens, UniProt Q9BYG3)
PABPNL1 = biological target: T6, PABPNL1 (Homo sapiens, UniProt A6NDY0)
T6 sequence: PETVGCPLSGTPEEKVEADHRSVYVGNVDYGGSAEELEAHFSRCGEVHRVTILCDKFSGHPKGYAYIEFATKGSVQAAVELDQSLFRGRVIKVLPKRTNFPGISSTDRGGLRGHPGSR

PABPC5 = PABPC5 (Homo sapiens, UniProt Q96DU9)
MYEF2(1-2) = biological target: T7, MYEF2(1-2) (Homo sapiens, UniProt Q9P2K5)
T7 sequence: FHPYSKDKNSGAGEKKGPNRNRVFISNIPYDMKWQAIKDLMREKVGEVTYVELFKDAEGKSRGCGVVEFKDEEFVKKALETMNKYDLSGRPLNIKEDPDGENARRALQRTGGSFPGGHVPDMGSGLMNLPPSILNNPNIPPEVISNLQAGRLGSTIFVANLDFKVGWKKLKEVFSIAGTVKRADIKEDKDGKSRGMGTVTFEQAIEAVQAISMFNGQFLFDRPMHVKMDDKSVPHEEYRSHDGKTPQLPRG

CIRBP = biological target: T8, CIRBP (Homo sapiens, UniProt Q14011)
T8 sequence: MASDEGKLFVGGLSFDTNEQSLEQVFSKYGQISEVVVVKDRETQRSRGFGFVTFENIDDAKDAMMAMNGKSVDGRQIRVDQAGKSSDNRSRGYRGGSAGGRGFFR

ELAVL4 = ELAVL4 (Homo sapiens, UniProt P26378)
NCBP2 = biological target: T9, NCBP2 (Homo sapiens, UniProt P52298)
T9 sequence: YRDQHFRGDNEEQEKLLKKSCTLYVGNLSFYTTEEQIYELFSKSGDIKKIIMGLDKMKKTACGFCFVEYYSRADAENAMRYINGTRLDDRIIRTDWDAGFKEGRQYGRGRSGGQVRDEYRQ

IGF2BP3, sequence (O00425 1-176): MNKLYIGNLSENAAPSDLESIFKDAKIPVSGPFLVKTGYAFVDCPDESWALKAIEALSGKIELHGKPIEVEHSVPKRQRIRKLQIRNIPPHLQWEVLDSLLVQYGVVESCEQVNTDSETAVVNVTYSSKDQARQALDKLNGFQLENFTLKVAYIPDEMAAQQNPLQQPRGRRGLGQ
ELAVL4, sequence (P26378 30-385): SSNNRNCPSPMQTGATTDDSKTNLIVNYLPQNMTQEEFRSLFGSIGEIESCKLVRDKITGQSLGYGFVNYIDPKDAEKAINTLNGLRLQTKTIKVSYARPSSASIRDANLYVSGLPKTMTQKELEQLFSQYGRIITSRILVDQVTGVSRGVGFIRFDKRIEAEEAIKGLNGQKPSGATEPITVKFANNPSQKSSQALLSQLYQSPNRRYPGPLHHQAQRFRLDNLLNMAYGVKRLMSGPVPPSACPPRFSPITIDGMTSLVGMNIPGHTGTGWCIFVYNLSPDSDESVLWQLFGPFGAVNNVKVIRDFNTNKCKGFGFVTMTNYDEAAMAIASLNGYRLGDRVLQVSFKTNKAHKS
hnRNP-P2, sequence (P35637 265-390): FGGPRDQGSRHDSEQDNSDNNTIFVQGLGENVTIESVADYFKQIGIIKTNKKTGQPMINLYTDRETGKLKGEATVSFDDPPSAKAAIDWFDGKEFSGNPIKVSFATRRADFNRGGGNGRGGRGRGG
CELF6(1-2), sequence (Q96J87 21-233): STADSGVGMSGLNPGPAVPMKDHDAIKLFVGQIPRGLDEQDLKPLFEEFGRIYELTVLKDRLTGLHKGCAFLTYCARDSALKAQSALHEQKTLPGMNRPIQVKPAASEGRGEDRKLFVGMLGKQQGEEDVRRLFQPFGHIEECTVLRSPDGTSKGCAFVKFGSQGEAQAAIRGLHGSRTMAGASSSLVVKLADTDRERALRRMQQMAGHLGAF
hnRNP-I(1-2), sequence (P26599 40-280): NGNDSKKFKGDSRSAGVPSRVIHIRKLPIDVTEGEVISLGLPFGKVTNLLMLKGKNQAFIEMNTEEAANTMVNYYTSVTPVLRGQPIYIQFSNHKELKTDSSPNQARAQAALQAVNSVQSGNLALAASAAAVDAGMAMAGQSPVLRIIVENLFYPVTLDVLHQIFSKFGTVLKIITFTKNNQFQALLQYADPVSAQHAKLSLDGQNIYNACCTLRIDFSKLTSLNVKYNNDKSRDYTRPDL
IGF2BP2, sequence (Q9Y6M1 1-177): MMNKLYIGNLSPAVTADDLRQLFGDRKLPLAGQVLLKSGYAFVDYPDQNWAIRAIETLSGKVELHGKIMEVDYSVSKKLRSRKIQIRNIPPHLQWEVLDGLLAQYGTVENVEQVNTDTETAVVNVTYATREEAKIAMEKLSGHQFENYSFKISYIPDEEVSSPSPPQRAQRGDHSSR
CELF5(1-2), sequence (Q8N6W0 20-233): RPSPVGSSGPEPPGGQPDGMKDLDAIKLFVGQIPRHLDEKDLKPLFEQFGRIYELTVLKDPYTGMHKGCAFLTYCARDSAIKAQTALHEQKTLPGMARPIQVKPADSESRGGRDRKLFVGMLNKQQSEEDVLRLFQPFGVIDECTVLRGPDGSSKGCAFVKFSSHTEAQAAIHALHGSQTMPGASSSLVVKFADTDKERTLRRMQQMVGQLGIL
PABPC1L2A, sequence (Q5JQF8 whole entry): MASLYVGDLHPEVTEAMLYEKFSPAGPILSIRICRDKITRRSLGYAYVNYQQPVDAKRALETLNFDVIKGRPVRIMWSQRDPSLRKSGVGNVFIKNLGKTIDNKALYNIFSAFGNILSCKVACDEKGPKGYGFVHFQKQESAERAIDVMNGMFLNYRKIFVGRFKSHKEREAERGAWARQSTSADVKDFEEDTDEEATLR
PABPC5, sequence (Q96DU9 whole entry): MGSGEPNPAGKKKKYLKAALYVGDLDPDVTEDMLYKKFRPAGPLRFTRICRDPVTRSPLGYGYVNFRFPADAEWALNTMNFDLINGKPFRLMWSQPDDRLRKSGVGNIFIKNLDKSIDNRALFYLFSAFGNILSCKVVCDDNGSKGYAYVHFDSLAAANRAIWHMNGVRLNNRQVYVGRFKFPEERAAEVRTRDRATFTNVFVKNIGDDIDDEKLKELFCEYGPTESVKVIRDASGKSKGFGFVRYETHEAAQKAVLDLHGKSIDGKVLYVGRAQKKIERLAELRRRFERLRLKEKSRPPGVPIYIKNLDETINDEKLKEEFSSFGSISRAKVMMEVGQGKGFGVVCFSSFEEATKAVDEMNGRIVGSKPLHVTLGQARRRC

CAGUGCAAUGAUGAAAGGGCAU
binding signal (hnRNP-P2): 40.3 ± 3.56 fluorescence intensity | binding signal (hnRNP-H2): 944.5 ± 8.38 fluorescence intensity | binding signal (MTHFSD): 349.3 ± 0.905 fluorescence intensity | binding signal (IGF2BP3): 20.1 ± 2.45 fluorescence intensity | binding signal (NCBP2L): 162 ± 7.95 fluorescence intensity | binding signal (hnRNP-I(1-2)): 185 ± 5.4 fluorescence intensity | binding signal (LARP7(1)): 104 ± 10.5 fluorescence intensity | binding signal (CELF5(1-2)): 52.7 ± 5.17 fluorescence intensity | binding signal (EIF4H): 71.2 ± 5.92 fluorescence intensity | binding signal (PABPC1L2A): 88.7 ± 6.19 fluorescence intensity | binding signal (CELF6(1-2)): 105 ± 14.1 fluorescence intensity | binding signal (hnRNP-D-like): 250 ± 14.8 fluorescence intensity | binding signal (IGF2BP2): 91.7 ± 5.63 fluorescence intensity | binding signal (NIFK): 38.6 ± 4.43 fluorescence intensity | binding signal (PABPNL1): 2030 ± 144 fluorescence intensity | binding signal (PABPC5): 187 ± 8.46 fluorescence intensity | binding signal (MYEF2(1-2)): 826 ± 53.3 fluorescence intensity | binding signal (CIRBP): 2040 ± 82.9 fluorescence intensity | binding signal (ELAVL4): 1170 ± 66.8 fluorescence intensity

UGAGGUAGUAGGUUGUGUGGUU
binding signal (hnRNP-P2): 576 ± 71.1 fluorescence intensity | binding signal (hnRNP-H2): 727 ± 35.9 fluorescence intensity | binding signal (MTHFSD): 439 ± 58.4 fluorescence intensity | binding signal (IGF2BP3): 36.9 ± 7.82 fluorescence intensity | binding signal (NCBP2L): 239 ± 6.08 fluorescence intensity | binding signal (hnRNP-I(1-2)): 994 ± 33.7 fluorescence intensity | binding signal (LARP7(1)): 234 ± 9.55 fluorescence intensity | binding signal (CELF5(1-2)): 107 ± 9.34 fluorescence intensity | binding signal (EIF4H): 208 ± 18.3 fluorescence intensity | binding signal (PABPC1L2A): 312 ± 42.4 fluorescence intensity | binding signal (CELF6(1-2)): 224 ± 12 fluorescence intensity | binding signal (NCBP2): 68.7 ± 13.2 fluorescence intensity | binding signal (hnRNP-D-like): 751 ± 46.5 fluorescence intensity | binding signal (IGF2BP2): 60.9 ± 10.8 fluorescence intensity | binding signal (NIFK): 207 ± 7.23 fluorescence intensity | binding signal (PABPNL1): 1609 ± 3.14 fluorescence intensity | binding signal (PABPC5): 304 ± 27.6 fluorescence intensity | binding signal (MYEF2(1-2)): 1050 ± 50.7 fluorescence intensity | binding signal (CIRBP): 2020 ± 38.1 fluorescence intensity | binding signal (ELAVL4): 1510 ± 102 fluorescence intensity

AGAGGUAGUAGGUUGCAUAGUU
binding signal (hnRNP-P2): 131 ± 2.9 fluorescence intensity | binding signal (hnRNP-H2): 907 ± 16.1 fluorescence intensity | binding signal (MTHFSD): 716 ± 48.4 fluorescence intensity | binding signal (IGF2BP3): 46.2 ± 3.19 fluorescence intensity | binding signal (NCBP2L): 202 ± 9.81 fluorescence intensity | binding signal (hnRNP-I(1-2)): 1010 ± 92.8 fluorescence intensity | binding signal (LARP7(1)): 137 ± 1.39 fluorescence intensity | binding signal (CELF5(1-2)): 56.1 ± 4.7 fluorescence intensity | binding signal (EIF4H): 115 ± 9.98 fluorescence intensity | binding signal (PABPC1L2A): 179 ± 20.3 fluorescence intensity | binding signal (CELF6(1-2)): 88.4 ± 8.85 fluorescence intensity | binding signal (NCBP2): 29.2 ± 11.8 fluorescence intensity | binding signal (hnRNP-D-like): 601 ± 9.77 fluorescence intensity | binding signal (IGF2BP2): 130 ± 20.3 fluorescence intensity | binding signal (NIFK): 81.96 ± 0.608 fluorescence intensity | binding signal (PABPNL1): 1510 ± 38.3 fluorescence intensity | binding signal (PABPC5): 351 ± 14.6 fluorescence intensity | binding signal (MYEF2(1-2)): 1130 ± 77.2 fluorescence intensity | binding signal (CIRBP): 2620 ± 43 fluorescence intensity | binding signal (ELAVL4): 1830 ± 31 fluorescence intensity

UGAGGUAGUAGGUUGUAUGGUU
binding signal (hnRNP-P2): 441 ± 19.8 fluorescence intensity | binding signal (hnRNP-H2): 663 ± 15.2 fluorescence intensity | binding signal (MTHFSD): 488 ± 22.1 fluorescence intensity | binding signal (IGF2BP3): 22.9 ± 3.19 fluorescence intensity | binding signal (NCBP2L): 180 ± 10.2 fluorescence intensity | binding signal (hnRNP-I(1-2)): 911 ± 32.3 fluorescence intensity | binding signal (LARP7(1)): 153.2 ± 0.424 fluorescence intensity | binding signal (CELF5(1-2)): 48 ± 2.14 fluorescence intensity | binding signal (EIF4H): 93.9 ± 8.49 fluorescence intensity | binding signal (PABPC1L2A): 240 ± 13.7 fluorescence intensity | binding signal (CELF6(1-2)): 89.8 ± 3.29 fluorescence intensity | binding signal (NCBP2): 66.8 ± 8.78 fluorescence intensity | binding signal (hnRNP-D-like): 741 ± 27.9 fluorescence intensity | binding signal (IGF2BP2): 49.2 ± 7.44 fluorescence intensity | binding signal (NIFK): 138 ± 7.4 fluorescence intensity | binding signal (PABPNL1): 1110 ± 57.4 fluorescence intensity | binding signal (PABPC5): 291 ± 13.4 fluorescence intensity | binding signal (MYEF2(1-2)): 789 ± 41.9 fluorescence intensity | binding signal (CIRBP): 1980 ± 32.4 fluorescence intensity | binding signal (ELAVL4): 1450 ± 42.8 fluorescence intensity

UGAGGUAGUAGGUUGUAUAGUU
binding signal (hnRNP-P2): 58.1 ± 13.9 fluorescence intensity | binding signal (hnRNP-H2): 258 ± 16.1 fluorescence intensity | binding signal (MTHFSD): 133 ± 32.4 fluorescence intensity | binding signal (NCBP2L): 40.6 ± 4.36 fluorescence intensity | binding signal (hnRNP-I(1-2)): 293 ± 83.2 fluorescence intensity | binding signal (LARP7(1)): 35.35 ± 0.0495 fluorescence intensity | binding signal (CELF5(1-2)): 24.4 ± 2.19 fluorescence intensity | binding signal (EIF4H): 31.8 ± 3.73 fluorescence intensity | binding signal (PABPC1L2A): 46.3 ± 9.23 fluorescence intensity | binding signal (CELF6(1-2)): 28.4 ± 3.05 fluorescence intensity | binding signal (hnRNP-D-like): 288 ± 15.7 fluorescence intensity | binding signal (IGF2BP2): 28.3 ± 5.47 fluorescence intensity | binding signal (NIFK): 23 ± 0.658 fluorescence intensity | binding signal (PABPNL1): 531 ± 16.5 fluorescence intensity | binding signal (PABPC5): 52 ± 3.7 fluorescence intensity | binding signal (MYEF2(1-2)): 228 ± 4.88 fluorescence intensity | binding signal (CIRBP): 1010 ± 76.7 fluorescence intensity | binding signal (ELAVL4): 725 ± 56.5 fluorescence intensity

UAGCUUAUCAGACUGAUGUUGA
binding signal (hnRNP-H2): 20 ± 0.509 fluorescence intensity | binding signal (MTHFSD): 42.6 ± 13.9 fluorescence intensity | binding signal (NCBP2L): 43.9 ± 1.85 fluorescence intensity | binding signal (hnRNP-I(1-2)): 72.7 ± 35.4 fluorescence intensity | binding signal (CELF6(1-2)): 32.2 ± 4.03 fluorescence intensity | binding signal (hnRNP-D-like): 40.3 ± 4.07 fluorescence intensity | binding signal (IGF2BP2): 21.5 ± 2.16 fluorescence intensity | binding signal (PABPNL1): 322 ± 10.4 fluorescence intensity | binding signal (MYEF2(1-2)): 393 ± 6.4 fluorescence intensity | binding signal (CIRBP): 801 ± 174 fluorescence intensity | binding signal (ELAVL4): 825 ± 34.8 fluorescence intensity
